# Structures can show the parent of a compound that is named as a salt. A number with no mark means an inactive call.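 Rule for the calls: active = normalised median growth AUC below 0.1 of DMSO control; inactive = AUC 0.1 or higher.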
# System: S. enterica typhimurium WT
# Assay: growth AUC normalised to DMSO control (median) (fraction of control); higher = less growth inhibition, active = hit call of the paper
# Settings: 20 µM
# In short: (§1)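 Anaerobic growth was tracked hourly at OD578 for 24 h in 96-well plates of mGAM seeded at OD578 0.01 with each approved-drug library compound at 20 μM and 1% DMSO. Strains had first been passaged twice overnight without oxygen. Three biological replicates were run. The reported median is the area under the curve, calculated by the trapezoidal rule on curves truncated at entry into stationary phase and normalised to vehicle wells on the same plate.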
# 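Note: active when median AUC fell below 0.1.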
row,SMILES,growth AUC normalised to DMSO control
1,NS(=O)(=O)c1cc2c(cc1Cl)NC(Cc1ccccc1)NS2(=O)=O (centres undefined) [Benzylhydrochlorothiazide],1
2,CC(C)(C)NC(=O)[C@@H]1CN(Cc2cccnc2)CCN1C[C@@H](O)C[C@@H](Cc1ccccc1)C(=O)N[C@H]1c2ccccc2C[C@H]1O [Indinavir sulfate],0.997
3,CCCCOCCOCCOCc1cc2c(cc1CCC)OCO2 [Piperonyl butoxide],1.02
4,CC(=O)Nc1c(I)c(NC(C)=O)c(I)c(C(=O)O)c1I [Diatrizoic acid dihydrate],0.998
5,NC(=O)c1ncn([C@@H]2O[C@H](CO)[C@@H](O)[C@H]2O)c1O [Mizoribine],1.01
6,CCN1CCN(Cc2ccc(Nc3ncc(F)c(-c4cc(F)c5nc(C)n(C(C)C)c5c4)n3)nc2)CC1 [Abemaciclib],1
7,OC[C@H]1O[C@H](O[C@H]2O[C@H](CO)[C@@H](O)[C@H](O)[C@H]2O)[C@H](O)[C@@H](O)[C@@H]1O [Trehalose dihydrate],1.01
8,O=C(O)CSCC(=O)NC1CCSC1=O (centres undefined) [Erdosteine],1
9,Cc1nc(C)c(Cl)c(O)c1Cl [Clopidol],1.01
10,CCOC(=O)[C@H](CCc1ccccc1)N[C@@H](C)C(=O)N(CC(=O)O)C1Cc2ccccc2C1 [Delapril Hydrochloride],1
11,Cc1cc2nc3c(=O)[nH]c(=O)nc-3n(C[C@H](O)[C@H](O)[C@H](O)CO)c2cc1C [Riboflavine],1
12,CCCCCNC(=N)N/N=C/c1c[nH]c2ccc(OC)cc12 [Tegaserod maleate],0.994
13,COc1ccc(-c2ccc3cc(C(=O)O)ccc3c2)cc1C12CC3CC(CC(C3)C1)C2 [Adapalene],0.988
14,CN1CC(O)c2cc(N=NC(N)=O)c(O)cc21 (centres undefined) [Carbazochrome],0.999

# System: S. enterica typhimurium tolC KO
# Assay: as above
# Settings: 20 µM
# In short: as §1
row,SMILES,growth AUC normalised to DMSO control
1,CCCCCOC(=O)Nc1nc(=O)n([C@@H]2O[C@H](C)[C@@H](O)[C@H]2O)cc1F [Capecitabine],0.994
2,CC(C)(C)C(O)/C=C/c1ccc2c(c1)OCO2 (centres undefined) [Stiripentol],0.93
3,COc1cc(N)cn[n+]1-c1ccccc1 [Amezinium metilsulfate],1
4,Nc1ccc2cc3ccc(N)cc3nc2c1 [Proflavine hemisulfate],0.91
5,Nc1cc(C(Cl)=C(Cl)Cl)c(S(N)(=O)=O)cc1S(N)(=O)=O [Clorsulon],0.999
6,O=C(NC1CCN(CCCCC2(C(=O)NCC(F)(F)F)c3ccccc3-c3ccccc32)CC1)c1ccccc1-c1ccc(C(F)(F)F)cc1 [Lomitapide],1
7,CCOC(=O)c1ccc(C#Cc2ccc3c(c2)C(C)(C)CCS3)nc1 [Tazarotene],0.982
8,C/C(=C(\CCOC(=O)c1ccccc1)SS/C(CCOC(=O)c1ccccc1)=C(/C)N(C=O)Cc1cnc(C)nc1N)N(C=O)Cc1cnc(C)nc1N [Bisbentiamine],0.999
9,C[C@@H]1CCO[C@H]2Cn3cc(C(=O)NCc4ccc(F)cc4F)c(=O)c(O)c3C(=O)N12 [Dolutegravir],0.907
10,O=S(=O)(c1cccc2cnccc12)N1CCCNCC1 [Fasudil Hydrochloride],1.01
11,CCCCCCNC(=O)n1cc(F)c(=O)[nH]c1=O [Carmofur],0.717
12,COc1cc(Nc2c(C#N)cnc3cc(OCCCN4CCN(C)CC4)c(OC)cc23)c(Cl)cc1Cl [Bosutinib],0.98
13,C[C@@H]1C[C@H]2[C@@H]3C[C@H](F)C4=CC(=O)C=C[C@]4(C)[C@@]3(F)[C@@H](O)C[C@]2(C)[C@@]1(O)C(=O)COC(=O)C(C)(C)C [Flumethasone pivalate],1
14,CC(C)[C@H](N)C(=O)OCC(CO)OCn1cnc2c(=O)nc(N)[nH]c21 (some centres undefined) [Valganciclovir hydrochloride],1
15,CC(=O)OC(C)OC(=O)C(C)c1ccc(-c2ccccc2)c(F)c1 (centres undefined) [Flurbiprofen axetil],0.856
16,CO[C@@H]1[C@@H](OC(N)=O)[C@@H](O)[C@H](Oc2ccc3c(O)c(NC(=O)c4ccc(O)c(CC=C(C)C)c4)c(=O)oc3c2C)OC1(C)C [Novobiocin sodium salt],0.0104 (active)
17,CC1=C(C)C(=O)C(C(CCCCCC(=O)O)c2ccccc2)=C(C)C1=O (centres undefined) [Seratrodast],0.999
18,Cc1ccc(O)c([C@H](CCN(C(C)C)C(C)C)c2ccccc2)c1 [Tolterodine tartrate],0.971
19,CC1CC(OC(=O)C(O)c2ccccc2)CC(C)(C)C1 (centres undefined) [Cyclandelate],0.903
20,CC(C)=CCOc1ccc(/C=C/C(=O)c2ccc(OCC=C(C)C)cc2OCC(=O)O)cc1 [Sofalcone],0.902

row,SMILES,growth AUC normalised to DMSO control
1,C=CC[C@@H]1/C=C(\C)C[C@H](C)C[C@H](OC)[C@H]2O[C@@](O)(C(=O)C(=O)N3CCCC[C@H]3C(=O)O[C@H](/C(C)=C/[C@@H]3CC[C@@H](O)[C@H](OC)C3)[C@H](C)[C@@H](O)CC1=O)[C@H](C)C[C@@H]2OC [Tacrolimus Monohydrate],1.04
2,CO[C@@]12[C@H](COC(N)=O)C3=C(C(=O)C(C)=C(N)C3=O)N1C[C@@H]1N[C@@H]12 [Mitomycin C],0.00599 (active)
3,C=C(NC(=O)C(=C)NC(=O)c1csc(C2=N[C@@H]3c4csc(n4)[C@H]4NC(=O)c5csc(n5)[C@H]([C@](C)(O)[C@@H](C)O)NC(=O)[C@H]5CSC(=N5)/C(=C/C)NC(=O)[C@H]([C@@H](C)O)NC(=O)c5csc(n5)[C@]3(CC2)NC(=O)[C@H](C)NC(=O)C(=C)NC(=O)[C@H](C)NC(=O)[C@H]([C@@H](C)CC)N[C@@H]2C=Cc3c([C@H](C)O)cc(nc3[C@H]2O)C(=O)O[C@@H]4C)n1)C(N)=O [Thiostrepton],1
4,CCN(CC)CCOCCOC(=O)C(CC)(CC)c1ccccc1 [Oxeladin citrate],0.973
5,C=CCOc1ccc(CC(=O)O)cc1Cl [Alclofenac],0.959
6,O=C(O)c1ccccc1Nc1cc(Cl)ccc1C(=O)O [Lobenzarit disodium],0.959
7,NS(=O)(=O)c1cc2c(cc1Cl)NC(Cc1ccccc1)NS2(=O)=O (centres undefined) [Benzylhydrochlorothiazide],0.994
8,CC(C)(C)NC(=O)[C@@H]1CN(Cc2cccnc2)CCN1C[C@@H](O)C[C@@H](Cc1ccccc1)C(=O)N[C@H]1c2ccccc2C[C@H]1O [Indinavir sulfate],0.994
9,CCCCOCCOCCOCc1cc2c(cc1CCC)OCO2 [Piperonyl butoxide],0.872
10,CC(=O)Nc1c(I)c(NC(C)=O)c(I)c(C(=O)O)c1I [Diatrizoic acid dihydrate],0.995
11,NC(=O)c1ncn([C@@H]2O[C@H](CO)[C@@H](O)[C@H]2O)c1O [Mizoribine],0.996
12,CCN1CCN(Cc2ccc(Nc3ncc(F)c(-c4cc(F)c5nc(C)n(C(C)C)c5c4)n3)nc2)CC1 [Abemaciclib],0.909
13,OC[C@H]1O[C@H](O[C@H]2O[C@H](CO)[C@@H](O)[C@H](O)[C@H]2O)[C@H](O)[C@@H](O)[C@@H]1O [Trehalose dihydrate],1.01
14,O=C(O)CSCC(=O)NC1CCSC1=O (centres undefined) [Erdosteine],0.999
15,Cc1nc(C)c(Cl)c(O)c1Cl [Clopidol],0.983
16,CCOC(=O)[C@H](CCc1ccccc1)N[C@@H](C)C(=O)N(CC(=O)O)C1Cc2ccccc2C1 [Delapril Hydrochloride],0.987
17,Cc1cc2nc3c(=O)[nH]c(=O)nc-3n(C[C@H](O)[C@H](O)[C@H](O)CO)c2cc1C [Riboflavine],0.991
18,CCCCCNC(=N)N/N=C/c1c[nH]c2ccc(OC)cc12 [Tegaserod maleate],0.941
19,COc1ccc(-c2ccc3cc(C(=O)O)ccc3c2)cc1C12CC3CC(CC(C3)C1)C2 [Adapalene],1.01
20,CN1CC(O)c2cc(N=NC(N)=O)c(O)cc21 (centres undefined) [Carbazochrome],0.952

# Source: the supplement of paper PMC12350171
